Results taken from PubChem BioAssay AID1159580 (chemical genetic matrix, 2015).
Several values for one entry are separate records, joined by “and”; a condition that tells them apart may be missing. Identical values can stand only once. Among all 5,500 compounds or so, about 2,000 (36%) were called active. Roughly 18% stayed inconclusive and do not appear here. Rule as the data show it: active = normalized growth mostly below about 0.91 (no sharp cut-off); inconclusive = no clear call, values can overlap the other calls; inactive = mostly above about 0.92. The list shows a part of the results.

Test: chemical genetic growth profiling, strain panel (AID 1159580);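 also: tested at 20 µM; growth read once vehicle control cultures reached saturation at 30 °C; 1 = growth at the plate median or of vehicle wells; lower values mean less growth of the strain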
Conditions: S. cerevisiae deletion strains, growth OD

Measured: normalized growth

O=C(O)CC[N+](=O)[O-]
inactive: locus YAL013W, strain DEP1, active compounds read low 0.991 and 0.999 | locus YAL021C, strain ccr4, active compounds read low 0.987 | locus YAL026C, strain drs2, active compounds read low 1.01 | locus YAL030W, strain snc1, active compounds read low 1 | locus YAL040C, strain CLN3, active compounds read low 0.99 | locus YBL061C, strain skt5, active compounds read low 1.01 | locus YBR009C, strain hhf1, active compounds read low 1.01 | locus YBR021W, strain FUR4, active compounds read low 1.12 | locus YBR023C, strain chs3, active compounds read low 1.01 | locus YBR171W, strain sec66, active compounds read low 1.01 | locus YBR229C, strain ROT2, active compounds read low 1.01 | locus YBR231C, strain swc5, active compounds read low 1.02 | locus YBR279W, strain paf1, active compounds read low 0.999 | locus YCL011C, strain gbp2, active compounds read low 1.02 | locus YCL016C, strain dcc1, active compounds read low 1 | locus YCL029C, strain bik1, active compounds read low 0.985 | locus YCL061C, strain MRC1 (second series), active compounds read low 1 | locus YCL061C, strain MRC1, active compounds read low 1 | locus YCL069W, strain vba3, active compounds read low 0.996 | locus YCR088W, strain abp1, active compounds read low 1 | locus YDL005C, strain med2, active compounds read low 1 | locus YDL035C, strain GPR1, active compounds read low 0.976 | locus YDL040C, strain nat1, active compounds read low 0.988 | locus YDL074C, strain BRE1, active compounds read low 0.999 | locus YDL101C, strain DUN1, active compounds read low 0.998 | locus YDL134C, strain PPH21, active compounds read low 0.997 | locus YDL185W, strain tfp1, active compounds read low 0.962 | locus YDL192W, strain arf1, active compounds read low 0.974 | locus YDR001C, strain nth1, active compounds read low 0.993 | locus YDR069C, strain doa4, active compounds read low 1.02 | locus YDR101C, strain arx1, active compounds read low 0.986 | locus YDR137W, strain rgp1, active compounds read low 0.999 | locus YDR150W, strain NUM1, active compounds read low 0.972 and 1 | locus YDR159W, strain sac3, active compounds read low 1.02 | locus YDR162C, strain NBP2, active compounds read low 1.01 | locus YDR195W, strain ref2 0.977 | locus YDR297W, strain sur2, active compounds read low 1.02 | locus YDR318W, strain mcm21, active compounds read low 0.984 | locus YDR334W, strain swr1, active compounds read low 1.01 | locus YDR335W, strain msn5, active compounds read low 1 | locus YDR363W, strain ESC2, active compounds read low 1.01 | locus YDR388W, active compounds read low 0.993 | locus YDR392W, strain spt3, active compounds read low 1.02 | locus YDR502C, strain sam2, active compounds read low 0.988 | locus YEL003W, strain gim4, active compounds read low 1.02 | locus YEL037C, strain rad23, active compounds read low 1 | locus YEL061C, strain CIN8 (second series), active compounds read low 1 | locus YEL061C, strain CIN8, active compounds read low 0.994 | locus YER002W, strain NOP16, active compounds read low 1.01 | locus YER015W, strain faa2, active compounds read low 1 | locus YER016W, strain bim1, active compounds read low 1.01 | locus YER110C, active compounds read low 0.963 | locus YER111C, strain swi4, active compounds read low 1.01 | locus YER155C, strain BEM2 (second series), active compounds read low 1.03 | locus YER155C, strain BEM2, active compounds read low 0.99 | locus YER167W, strain BCK2, active compounds read low 0.988 | locus YFR010W, strain ubp6, active compounds read low 1.01 | locus YGL078C, strain dbp3, active compounds read low 0.979 | locus YGL086W, strain mad1, active compounds read low 0.982 | locus YGL167C, strain pmr1, active compounds read low 1.01 | locus YGL173C, strain kem1, active compounds read low 1.02 | locus YGL227W, strain vid30, active compounds read low 1 | locus YGL240W, strain doc1, active compounds read low 1.04 | locus YGL248W, strain PDE1, active compounds read low 1 | locus YGL253W, strain hxk2, active compounds read low 1.01 | locus YGR078C, strain PAC10, active compounds read low 0.986 | locus YGR135W, strain pre9, active compounds read low 0.997 | locus YGR229C, strain SMI1, active compounds read low 0.992 and 1 | locus YGR252W, strain gcn5, active compounds read low 0.977 | locus YHR013C, strain ard1, active compounds read low 0.997 | locus YHR027C, strain rpn1, active compounds read low 0.997 | locus YHR030C, strain SLT2, active compounds read low 0.983 and 0.976 | locus YHR079C, strain IRE1 (second series), active compounds read low 0.996 | locus YHR079C, strain IRE1, active compounds read low 0.976 | locus YHR094C, strain hxt1, active compounds read low 0.978 | locus YHR129C, strain ARP1, active compounds read low 0.986 | locus YHR142W, strain chs7, active compounds read low 1.02 | locus YHR200W, strain rpn10, active compounds read low 0.973 | locus YIL066C, strain RNR3, active compounds read low 0.981 | locus YIL073C, strain SPO22, active compounds read low 0.934 | locus YIL125W, strain kgd1, active compounds read low 0.984 | locus YIR030C, strain dcg1, active compounds read low 0.986 | locus YJL092W, strain hpr5, active compounds read low 1 | locus YJL095W, strain BCK1 (second series), active compounds read low 1.01 | locus YJL095W, strain BCK1, active compounds read low 1 and 1.01 | locus YJL115W, strain asf1, active compounds read low 0.997 | locus YJL129C, strain trk1, active compounds read low 1.01 | locus YJL134W, strain LCB3, active compounds read low 0.991 | locus YJL154C, strain vps35, active compounds read low 0.996 | locus YJL164C, strain tpk1, active compounds read low 0.993 | locus YJL166W, strain qcr8, active compounds read low 1.02 | locus YJL168C, strain set2, active compounds read low 0.99 | locus YJL187C, strain SWE1 (second series), active compounds read low 0.982 | locus YJL187C, strain SWE1, active compounds read low 1.01 | locus YJR043C, strain POL32, active compounds read low 0.98 | locus YJR066W, strain TOR1, active compounds read low 0.935
